The record followed here is PubChem BioAssay (NCI).

Compounds without any hit were thinned out: in the full panel of roughly 83,000, 20% have a hit.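 Treatment: one concentration, 48 hours, 96-well format. Scoring: percent growth, with anything below 10 considered active.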 Unmarked numbers belong to inactive results. The source made the active and inactive calls.

Among the test systems are T-47D breast; BT-549 breast; MDA-MB-435 melanoma; SW-620 colon; MCF7 breast; HCT-116 colon; HCC-2998 colon; KM12 colon.
Assay in all cases: NCI-60 one-dose screen, 48 h (100 = growth as untreated, 0 = no growth, -100 = all killed)
What all share (conditions): 10 µM unless noted

Turning to `CCCCCCCCCCCC(=O)OC(C)C(=O)Nc1ccccc1` (stereo not drawn), the growth is 87.9% in the test on T-47D breast; 82% with BT-549 breast; 106% in the test on MDA-MB-435 melanoma; 95.1% in the test with SW-620 colon; 91.7% with MCF7 breast; 96.5% in the test with HCT-116 colon. The growth in the test on HCC-2998 colon is 103%; in the test on KM12 colon, 102%.
`CC(=O)C(CO)C(=O)Nc1ccccc1` (stereo not drawn): the growth with T-47D breast was 94.5%; in the test with BT-549 breast, 106%; in the test on MDA-MB-435 melanoma, 106%; in the test with SW-620 colon, 109%; in the test with MCF7 breast it was 91.5%; in the test on HCT-116 colon, 106%. The growth was 99.3% in the test on HCC-2998 colon and 104% with KM12 colon.
As to `O=C(O)c1ccc(Br)nc1`, the growth is 99.1% in the test on T-47D breast; 106% in the test on BT-549 breast; 103% in the test with MDA-MB-435 melanoma; 97.1% with SW-620 colon; 93.8% with MCF7 breast; 98% in the test with HCT-116 colon. The values for the growth in the test on HCC-2998 colon and in the test with KM12 colon were 104% and 107%, respectively.
On to `O=C1C=C(OCC=C(C(F)(F)F)C(F)(F)F)c2ccccc2C1=O`, for which the growth is -68.9% (active) in the test on T-47D breast; 39% in the test on BT-549 breast; -40.2% (active) with MDA-MB-435 melanoma; -34.9% (active) with SW-620 colon; -76.8% (active) with MCF7 breast; -33.3% (active) in the test with HCT-116 colon. The growth in the test with HCC-2998 colon is -12.1% (active); with KM12 colon, 43.3%.
For `CCCNC(=O)Oc1ccc(/C(=C(/CC)Cc2ccccc2)c2ccc(OCCN(CC)CC)cc2)cc1`, the growth was 34.1% with T-47D breast; 97.4% with BT-549 breast; 87.8% with MDA-MB-435 melanoma; 70.9% in the test on SW-620 colon; 26.3% in the test with MCF7 breast; 49.1% in the test on HCT-116 colon. For the same molecule, the growth is 50% with HCC-2998 colon and 69.2% in the test with KM12 colon.
Regarding `Cc1ccnc2c(NC(C)CCCN)cc(O)c(O)c12` (stereo not drawn), the growth is 106% in the test with T-47D breast; 92.1% in the test on BT-549 breast; 103% with MDA-MB-435 melanoma; 100% in the test with SW-620 colon; 31.5% with MCF7 breast; 99.7% in the test with HCT-116 colon. The growth was 91.6% in the test with HCC-2998 colon and 109% in the test on KM12 colon.
With `CCCCCc1ccnc(CC(=O)c2ccc(OC)cc2)c1`, the growth with T-47D breast is 82.3%; in the test on BT-549 breast, 93.8%; in the test with MDA-MB-435 melanoma, 102%; in the test with SW-620 colon, 88.4%; in the test on MCF7 breast it was 87.4%; in the test on HCT-116 colon, 78.2%. The values for the growth in the test on HCC-2998 colon and in the test on KM12 colon were 101% and 99.9%, respectively.
Take `CCN(CC)C(=O)C1(C)CCCC2(C)c3cc(OC(C)=O)ccc3CCC12` (stereo not drawn): the growth in the test with T-47D breast is 71.7%; in the test on BT-549 breast, 95.4%; in the test on MDA-MB-435 melanoma it was 72.9%; with SW-620 colon, 89.1%; in the test with MCF7 breast, 87.9%; in the test on HCT-116 colon, 84.9%. In addition, the results for the growth in the test on HCC-2998 colon and in the test with KM12 colon were 109% and 82.2%, respectively.
For the molecule `OCC(O)C(O)CC1SCCS1` (stereo not drawn), the growth was 97.1% in the test on T-47D breast; 102% with BT-549 breast; 105% with MDA-MB-435 melanoma; 99.7% in the test on SW-620 colon; 103% in the test with MCF7 breast; 104% in the test with HCT-116 colon. Further, the growth in the test with HCC-2998 colon was 108%; in the test on KM12 colon, 103%.
With `O=C(Cc1ccccc1[N+](=O)[O-])c1ccc2c(c1)OCO2`, the growth is 94.4% in the test on T-47D breast; 92.1% in the test with BT-549 breast; 102% in the test on MDA-MB-435 melanoma; 99% in the test with SW-620 colon; 96.5% in the test on MCF7 breast; 103% with HCT-116 colon. Also, the growth in the test with HCC-2998 colon is 116%; with KM12 colon it was 107%.
`CC(=O)N1N=C(c2ccc(Cl)cc2)CC1c1cn(-c2ccccc2)nc1-c1ccc([N+](=O)[O-])cc1` (stereo not drawn): the growth in the test with T-47D breast was 86.9%; in the test on BT-549 breast, 89.7%; in the test with MDA-MB-435 melanoma, 98.1%; in the test on SW-620 colon, 99%; with MCF7 breast it was 95.9%; in the test with HCT-116 colon, 97.1%. Besides, the growth was 231% in the test with HCC-2998 colon and 101% with KM12 colon.
Take `FC(F)(F)c1cccc(-c2[nH]ncc2-c2nnnn2-c2ccccc2)c1`: the growth in the test on T-47D breast was 44.9%; in the test on BT-549 breast, 42.8%; in the test on MDA-MB-435 melanoma, -7.25% (active); in the test with SW-620 colon it was 16.5%; in the test with MCF7 breast it was 24.1%; in the test on HCT-116 colon, 20.7%. Further, the results for the growth in the test on HCC-2998 colon and in the test on KM12 colon were 31.1% and 23.9%, respectively.
Regarding `CCCC(=O)NNc1[nH]c(-c2ccc(OC)cc2)cc1C(=O)OCC`, the growth was 63.9% in the test with T-47D breast; 99.4% in the test on BT-549 breast; 95.2% in the test on MDA-MB-435 melanoma; 95.5% with SW-620 colon; 104% in the test on MCF7 breast; 109% in the test on HCT-116 colon. For the same molecule, the results for the growth with HCC-2998 colon and in the test with KM12 colon were 75.2% and 98.9%, respectively.
As for `COc1cc(CNC(=O)CCCC/C=C/C(C)C)ccc1OCc1nnc(Nc2ccccc2F)o1`, the growth in the test with T-47D breast was 65%; in the test on BT-549 breast, 76.9%; in the test on MDA-MB-435 melanoma it was 100%; with SW-620 colon, 98.9%; with MCF7 breast, 66.9%; in the test on HCT-116 colon it was 53.5%. The results for the growth in the test with HCC-2998 colon and in the test on KM12 colon were 90.8% and 78.8%, respectively.
Turning to `CSC1=Nc2c(c(C)c(-c3ccccc3)n2CCCCl)C2=NC(=O)CN12`, the growth in the test with T-47D breast was 72.4%; in the test with BT-549 breast it was 61.2%; with MDA-MB-435 melanoma, -31.4% (active); in the test with SW-620 colon it was 44.4%; in the test on MCF7 breast it was 36.3%; with HCT-116 colon, 26.7%. Besides, the growth with HCC-2998 colon is 72.3%; with KM12 colon, 26.1%.
With `CC(C)(C)c1cc(C[P+](c2ccc(Cl)cc2)(c2ccc(Cl)cc2)c2ccc(Cl)cc2)cc(C(C)(C)C)c1O`, the growth in the test on T-47D breast was 56.1%; in the test with BT-549 breast, 102%; in the test with MDA-MB-435 melanoma, 84.7%; with SW-620 colon it was 79.6%; in the test with MCF7 breast it was 65.1%; with HCT-116 colon, 40.7%. In addition, the growth with HCC-2998 colon was 107%; in the test with KM12 colon it was 88.9%.
